Cycloheximide cs: counter-screen hit for Shiga toxin inhibitors, cycloheximide; AID 2314; cell reporter, cycloheximide protein synthesis inhibition counterscreen; hit rate 12% among 300,000; max response, %; in the data active = max response mostly above about 13%, no sharp cut-off; inactive = mostly below about 14%; note: read at 38.3 µM for the half of the compounds with a filed dose; 0% is about no effect
Pf growth 96h: inhibits malaria parasite growth, 96 h | P. falciparum luciferase reporter growth, 96 h | hit rate 6.9% among 320,000 | Potency, µM (series often up to 28.7 µM), for inactives: at the top dose activity change, negative = inhibition, most hits filed as inhibitors; note: potency is the fitted concentration of half-maximal effect; % is set by controls: 0 for no effect and ±100 for the full control effect
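Plates of compound plus infected erythrocytes (2% hematocrit, 0.05% parasitemia final) incubate 96 hours, 37 C, 5% CO2. Detection reagent added; reduced luminescence from the parasites' luciferase reporter flags inhibition.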
Pf growth 48h: inhibits P. falciparum growth in the first generation, 48 h; AID 504832; P. falciparum luciferase growth in erythrocytes, 48 h; hit rate 5.9% among 310,000; Potency, µM (top dose mostly 28.7 µM), inactives show top-dose activity change, negative = inhibition, usual class: inhibitors; note: potency is the fitted concentration of half-maximal effect; % is set by controls: 0 for no effect and ±100 for the full control effect
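Luciferase-expressing parasites in RBCs, 2% Hct / 0.1% parasitemia final; RPMI 1640 + 0.5% Albumax; 37 C, 5% CO2, one generation; luminescence read-out, lower signal = inhibition.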
NS1 inh: inhibitors of influenza NS1 protein function. Potency, µM (titrated, usually from 46.1 µM), for inactives: top-dose activity, positive = more growth. AID 2326. hit rate 0.4% among 270,000; calls by dose curve; note: potency is the fitted concentration of half-maximal effect; actives are rising curves; nearly all actives have a fitted effect of over 50% in size
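Growth recovery, yeast-based: influenza A NS1 expressed in S. cerevisiae causes slow growth, and suppressors are detected by OD600. The parent strain without NS1 is used as positive control.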
FBPA Giardia inh: blocks Giardia fructose-bisphosphate aldolase activity | A8B2U2 | purified Giardia FBPA | Potency, µM (series often up to 59.6 µM), without a hit: at the highest dose activity, negative = inhibition, most hits filed as inhibitors | hit rate 0.71% among 290,000; note: potency is the fitted concentration of half-maximal effect; % is set by controls: 0 for no effect and ±100 for the full control effect; nearly all actives have a fitted effect of over 55% in size
Target sequence (A8B2U2 whole entry, looked up): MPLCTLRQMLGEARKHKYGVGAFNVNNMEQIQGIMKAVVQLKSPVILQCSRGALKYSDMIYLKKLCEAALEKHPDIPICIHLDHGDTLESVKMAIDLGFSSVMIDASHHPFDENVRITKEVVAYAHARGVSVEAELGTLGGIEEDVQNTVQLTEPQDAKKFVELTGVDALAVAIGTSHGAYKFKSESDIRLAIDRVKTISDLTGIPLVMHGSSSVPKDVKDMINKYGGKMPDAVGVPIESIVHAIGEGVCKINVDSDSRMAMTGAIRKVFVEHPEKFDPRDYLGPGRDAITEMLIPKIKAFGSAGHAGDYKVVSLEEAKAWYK
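Giardia FBPA (40 nM reagent) was preincubated 10 min at RT with compound (up to 57.5 uM final), then substrate plus GAPDH/TPI/NAD/arsenate coupling system with diaphorase/resazurin was added; resorufin fluorescence (525/598 nm) was read after 20 min.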
Shiga inhibitor: inhibitors of Shiga toxin in Vero cells; hit rate 9.2% among 290,000; AID 2315; inhibition, % at 38.7 µM; Vero cells, Shiga toxin protein synthesis inhibition reporter; in the data active = inhibition mostly above about 28%, no sharp cut-off; inactive = mostly below about 43%; note: 0% is about no effect
Numbers without * were called inactive; ? = inconclusive; · = not tested or not shown; [ ] = dose if it differs, or a comment. Rows were chosen to be rich in hits. Some 21% of all compounds tested hit in one or more screens of this group. Unless noted, calls come from the whole dose curve; as a rule, active = well fitted curve in the direction sought with a large enough effect; inconclusive = small, poorly fitted or top-dose-only effect, or another doubt; inactive = no such curve, though single readings can be large; an effect the other way counts as inactive or inconclusive.

SMILES	Cycloheximide cs	Pf growth 96h	Pf growth 48h	NS1 inh	FBPA Giardia inh	Shiga inhibitor
CCOC(=O)N/N=C1\CCS(=O)(=O)c2ccc(Cl)cc21	-2.1	-22.7%	-2.4%	3.2%	7.8%	9.4
c1coc(CN(Cc2cccs2)Cc2nnnn2C2CCCCC2)c1	-1.6	-17.5%	?	-49.7%	-2.1%	13.9
Cn1cc(-c2nc3cnc(Oc4ccccc4)nc3n(C3CC3)c2=O)c2ccccc21	·	·	·	·	5.6%	·
CC1=NN(C(=O)c2ccc(Br)cc2)C(O)(C(F)(F)OC(F)(F)F)C1 (stereo unspecified)	16.6*	?	4.65µM*	-13.5%	5.2%	29.1
Oc1ccc(-c2cnns2)c(O)c1	-1.9	11.7µM*	10.4µM*	11.2%	-7.5%	-3.9
COc1ccc(-c2csc(C)n2)cc1Br	35.2*	20.4%	14.6%[5.75 µM]	·	4.7%	74.5*
c1cc[n+]2c(c1)-c1cccc[n+]1CC2	4.0	·	·	·	-20.6%	7.6
COc1ccc(/C=N/NC(=O)CC(=O)NC2CCCCC2)cc1	3.3	95.3%	20.1%	·	0.8%	1.5
Cc1nnc(Oc2ccccc2)c2ccccc12	23.5*	-26.8%	-3.2%	-18.2%	5.3%	46.6*
O=C(c1ccc(F)cc1F)N1CCCC(c2nc(-c3ccc(F)cc3)no2)C1 (stereo unspecified)	16.9*	20.4%	22.4%	-17.1%	-7.7%	14.4
COc1ccc2ccc(OCC(=O)Nc3cc(C)on3)cc2c1	·	?	11.7µM*	·	·	·
c1ccc(OCCN2CCOCC2)cc1	-2.4	?	0.8%	-2.6%	?	-0.4
CN(c1ccccc1)S(=O)(=O)c1cccc(NC(=O)c2ccc3ncsc3c2)c1	-0.9	10.4µM*	?	0.6%	-3.4%	-6.4
COc1ccccc1C(=O)NC(=O)COC(=O)C1CC2CCCC(C1)C2=O (stereo unspecified)	-2.9	-21.0%	4.2%	-2.3%	·	11.6
CN1CCN(C(=O)c2sc(=S)n(-c3ccccc3)c2N)CC1	-1.6	?	4.0%	0.8%	5.61µM*	-0.3
COC(=O)CCCNc1ncccc1[N+](=O)[O-]	2.3	12.2%	-15.5%	·	0.2%	36.4
N#CCOC(=O)c1cc(S(=O)(=O)N2CCCCC2)ccc1N1CCOCC1	·	-12.4%	-14.8%	·	·	·
CCN(CC)C(=O)CC(c1ccc2c(c1)OCO2)c1c(OC)cc(OC)c2ccc(=O)oc12 (stereo unspecified)	19.7	10.4µM*	8.28µM*	-1.8%	8.2%	-3.7
CN1CCO[C@H](c2ccccc2)c2ccccc2C1	·	-17.0%[12.8 µM]	-4.5%[12.8 µM]	·	-5.3%[21.7 µM]	·
CCc1ccccc1NC(=O)c1cc(C)no1	-2.1	15.7%	-21.1%	-4.0%	-11.3%	5.0
O=C(/C=C/c1ccco1)NCCc1ccc(F)cc1	57.1*	-8.8%	-12.7%	2.0%	-13.4%	55.6*
CCc1c(C)nc(Nc2nc(C)c3cc(OC)ccc3n2)[nH]c1=O	7.8	-18.8%[5.75 µM]	?	-15.3%	-2.7%	-16.2
CC(C)NC(=O)c1cc2c(=O)n3ccccc3nc2s1	2.1	279.7%	42.3%	-1.4%	14.6%	-2.3
CCc1ccc(C(CNC(=O)c2ccc3c(=O)n(-c4ccccc4F)c(=S)[nH]c3c2)N(C)C)cc1 (stereo unspecified)	9.1	?	13.1µM*	·	-8.5%	27.2
c1ccc(C2CSc3ccccc3N2)cc1 (stereo unspecified)	63.8*	162.8%	151.7%	3.2%	-2.7%	102.4*
SMILES	Cycloheximide cs	Pf growth 96h	Pf growth 48h	NS1 inh	FBPA Giardia inh	Shiga inhibitor
O=C(Nc1ccc2c(c1)OCCO2)N1CCN(c2ccccc2)CC1	19.8*	44.9%	38.4%	-9.9%	-1.7%	47.4*
O=c1[nH]c([N+](=O)[O-])nn1C(c1ccccc1)c1ccccc1	-4.1	?	?	0.8%	1.4%	-4.4
C=C(C)C1CC=C(C)/C(=N/NC(=O)c2cccs2)C1 (stereo unspecified)	21.8*	85.2%	90.5%	1.3%	4.7%	77.4*
Cc1ccc(C(=O)OCC(=O)NC2CCCC2)cc1	32.0*	48.0%	65.1%	1.4%	4.6%	74.7*
Cc1nn(C(C)C)c(C)c1CN1CCC(C(=O)Nc2cccc(-c3cccc(F)c3)c2)CC1	-4.2	-17.1%	?	1.0%	-5.1%	-27.9
COCCNc1nc2nonc2nc1N1CCC(N(C)C)C1 (stereo unspecified)	4.9	6.57µM*	-17.5%	7.7%	5.4%	14.9
Cc1cccc2nc(-c3ccco3)oc(=O)c12	-2.5	7.3%	?	-0.2%	-6.7%	-4.4
CNc1ccccc1C(=O)OCC(=O)N(CCOC)c1c(N)n(CC(C)C)c(=O)[nH]c1=O	·	1.8%	-26.0%	·	·	·
COc1cccc(CC(NC(C)=O)C(=O)NC2CCN(c3c(Cc4ccccc4)c(C)nc4ncnn34)CC2)c1OC (stereo unspecified)	-2.8	?	5.86µM*	-18.3%	7.6%	8.0
c1ccc(CNc2oc(-c3ccccc3)nc2-c2ccccc2)cc1	·	·	·	·	-1.0%	·
O=C(O)CCC(=O)Nc1ccc(-c2csc(Nc3cccc4ccccc34)n2)cc1	·	1.1%	3.2%	·	·	·
Cc1cc(-c2nnc(CCC(=O)NC(C)c3cccc4ccccc34)o2)no1 (stereo unspecified)	6.5	11.7µM*	-16.9%	1.2%	3.5%	15.2
COc1ccc(NC(=O)Nc2ccccc2F)c(C)c1	18.8*	7.4%	53.3%	4.3%	0.8%	52.3
C/C(=N\Nc1nccnc1Cl)c1ccc([N+](=O)[O-])cc1	40.6*	2.1%	73.9%	-1.2%	-12.0%	66.1*
CCn1cc(CN2CCc3c([nH]c4ccccc34)C2c2cccc(O)c2)c(C)n1 (stereo unspecified)	-1.3	-1.3%	-17.0%	-5.7%	-10.3%	-1.7
Cc1ccc2[nH]c(=O)c(CN(Cc3ccco3)C(=O)N3CCOCC3)cc2c1	0.9	?	-2.0%	-2.8%	1.8%	-6.7
CC1=NN(C(=O)c2csc(C)c2C)C(O)(C(F)(F)F)C1 (stereo unspecified)	37.3*	31.7%	15.0%	6.7%	3.2%	47.2*
CCc1ccc(S(=O)(=O)/N=C2/C=C(Sc3ncn[nH]3)C(=O)c3ccccc32)cc1	18.5*	4.15µM*	2.94µM*	-35.1%	0.792µM*	48.6*
Cc1sc2ncnc(N3CCC(C(=O)Nc4ccc(Cl)c(Cl)c4)CC3)c2c1C	·	?	13.1µM*	·	·	·
COC(=O)c1ccccc1Oc1cnc2ccccc2n1	-6.1	4.0%	0.3%	0.7%	-1.5%	-4.4
OCC1CCCN(Cc2cn(Cc3ccccc3)nc2-c2cc3ccccc3o2)C1 (stereo unspecified)	-2.0	-20.8%	14.7µM*	-0.8%	3.3%	9.2
CCN(CC)S(=O)(=O)c1ccc(S(=O)(=O)NCC2CCCO2)cc1 (stereo unspecified)	1.5	?	-0.1%	8.9%	6.4%	-5.8
CCc1ccc(NC(=O)CCC(=O)Nc2nnc(C(F)(F)F)s2)cc1	-2.6	43.4%	46.0%	5.4%	·	4.2
O=C(CSc1ccc(-c2ccccc2)nn1)c1cccs1	28.1*	20.7%	34.7%	-1.2%	-13.4%	54.9
